aGlu spleen mod: qHTS Assay for Inhibitors and Activators of Human alpha-Glucosidase From Spleen Homogenate; Potency, µM (doses to about 79.9 µM), for the others: at the highest dose activity change, negative = inhibition, usual class: inhibitors; 240,000 tested, 0.006% active; human spleen homogenate, 4-MU-alpha-glucoside fluorescence; Lysosomal alpha-glucosidase (Homo sapiens), P10253; AID 2112, 2009;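 further: potency means the concentration at half of the fitted maximal effect; 0% = enzyme with vehicle and -100% = no enzyme basal signal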
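Human spleen homogenate (1 ug) with 4-methylumbelliferyl-alpha-D-glucopyranoside (1 mM final) in 50 mM citrate/phosphate pH 5.0, 0.01% Tween-20; 40 min at 37 C. Stopped at pH 10; 4-MU fluorescence Ex 365/Em 440 nm; AC50 by Hill fit.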
GAA inh: qHTS Assay for Inhibitors of Human alpha-Glucosidase as a Potential Chaperone Treatment of Pompe Disease. 200,000 tested, 0.005% active. Potency, µM (series often up to 76.9 µM), for inactives: at the highest dose activity change, negative = inhibition, usual class: inhibitors. purified human GAA, 4-MU-alpha-glucoside fluorescence;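 further: potency means the concentration at half of the fitted maximal effect; plate controls were uninhibited enzyme wells for no effect and no-enzyme background for full effect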
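Human alpha-glucosidase, 4 nM, pre-mixed with test compounds before 400 uM 4-methylumbelliferyl substrate; 20 min room temperature at pH 5.0. Fluorescence read after pH 10 stop; AC50 values from Hill-equation fits.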
N370S GC mod: qHTS Assay for Inhibitors and Activators of N370S glucocerebrosidase as a Potential Chaperone Treatment of Gaucher Disease; Lysosomal acid glucosylceramidase (Homo sapiens), P04062; N370S GC spleen homogenate, 4MU-glucoside fluorescence; Potency, µM (doses to about 59.4 µM), for inactives: at the highest dose activity change, negative = inhibition, usual class: inhibitors; 330,000 tested, 0.092% active; AID 2101, 2009;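 further: potency means the concentration at half of the fitted maximal effect; 0% = full enzyme activity and -100% = no enzyme basal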
aGal spleen mod: qHTS Assay for Inhibitors and Activators of Human alpha-Galactosidase From Spleen Homogenate; Alpha-galactosidase A (Homo sapiens), P06280; human spleen homogenate, 4MU-alpha-Gal fluorescence, 40 min; Potency, µM (series often up to 80 µM), for inactives: at the highest dose activity change, negative = inhibition, hits mostly inhibitors; 240,000 tested, 0.008% active;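 further: potency means the concentration at half of the fitted maximal effect; 0% = enzyme with vehicle and -100% = no enzyme basal signal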
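qHTS titration in buffer at pH 5.0. Alpha-galactosidase activity in spleen homogenate was measured via 4-methylumbelliferone release from 1 mM fluorogenic substrate after 40 min at 37C and a pH 10 stop. AC50 came from Hill fits of control-normalized data.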
GLA inh pH 4.5: qHTS Assay for Inhibitors of Human alpha-Galactosidase at pH 4.5. Alpha-galactosidase A (Homo sapiens), P06280. purified enzyme, 4-MU-alpha-Gal fluorescence, pH 4.5. activity change, negative = inhibition, % at 105 µM. 230,000 tested, under 10 active;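 further: 0% = full activity with enzyme and -100% = basal without enzyme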
Target sequence (P06280 whole entry, looked up): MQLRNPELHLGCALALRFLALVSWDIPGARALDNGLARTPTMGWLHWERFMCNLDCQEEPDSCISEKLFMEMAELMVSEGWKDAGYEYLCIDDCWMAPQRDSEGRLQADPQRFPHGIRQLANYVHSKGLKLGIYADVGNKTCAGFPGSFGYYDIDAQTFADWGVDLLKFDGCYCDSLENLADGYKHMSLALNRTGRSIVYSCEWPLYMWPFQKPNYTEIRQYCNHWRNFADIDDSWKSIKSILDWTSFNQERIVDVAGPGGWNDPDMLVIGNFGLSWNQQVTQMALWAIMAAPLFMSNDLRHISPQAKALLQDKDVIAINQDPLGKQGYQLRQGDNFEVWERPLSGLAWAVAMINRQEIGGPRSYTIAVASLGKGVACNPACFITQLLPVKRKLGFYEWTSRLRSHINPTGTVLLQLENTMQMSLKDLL
GAA glycogen: qHTS Assay for Inhibitors and Activators of Human alpha-Glucosidase Cleavage of Glycogen; Lysosomal alpha-glucosidase (Homo sapiens), P10253; recombinant GAA, glycogen substrate, Amplex Red glucose oxidase fluorescence; Potency, µM (titrated, usually from 76.4 µM), inactives show at the top dose activity change, negative = inhibition, actives largely listed as inhibitors; 300,000 tested, 0.38% active; AID 2100, 2009;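 further: potency means the concentration at half of the fitted maximal effect; 0% = full enzyme reaction and -100% = no-enzyme basal signal; the screen sought inhibitors and activators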
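Natural-substrate format: glycogen cleavage by 4 nM human enzyme, glucose read by Amplex Red coupling (Ex 573, Em 610 nm). Normalized to enzyme and no-enzyme controls.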
The depositor's hits bear a star; [ ] = dose if it differs, or a comment. A selection: hits, their analogues and other compounds. The true share with any hit is near 0.43%. The call rests on the fitted dose curve; in most records, active means well fitted curve in the direction sought with a large enough effect; inconclusive means small, poorly fitted or top-dose-only effect, or another doubt; inactive means no such curve, though single readings can be large; an effect the other way counts as inactive or inconclusive.

`COc1cc(OC)c(NC(=O)c2nnn(Cc3ccc(C)cc3)c2N)cc1Cl` gave GAA glycogen 5.0%[76.3 µM].
CCn1ccnc1CN(C)Cc1cn(-c2ccccc2)nc1-c1ccc(OC)cc1F was read as aGlu spleen mod 1.5%, GAA inh -0.6%, N370S GC mod 10.5%, aGal spleen mod 8.9%, GLA inh pH 4.5 0.4 and GAA glycogen 4.3%.
`O=S1(=O)N=C(Oc2cccc3ccccc23)c2ccccc21` gave aGlu spleen mod 4.4%, GAA inh -0.8%, N370S GC mod -5.1%, aGal spleen mod -0.5%, GLA inh pH 4.5 -2.9 and GAA glycogen 25.1µM*.
CCOc1ccc(Nc2nc(Cc3nnc(SCC(=O)O)o3)cs2)cc1 was read as aGlu spleen mod -4.4%, GAA inh 8.3%, N370S GC mod -11.3%, aGal spleen mod -1.2%, GLA inh pH 4.5 -12.9 and GAA glycogen 14.1µM*.
Screening Cc1c(O)ccc(/C=N/Nc2nc(-c3cccnc3)nc3ccccc23)c1O returned aGlu spleen mod -6.7%, GAA inh -12.3%, N370S GC mod inconclusive, aGal spleen mod -10.0%, GLA inh pH 4.5 -1.3 and GAA glycogen 35.5µM*.
For CSc1ccccc1NC(=O)CN(C)CC(=O)Nc1cc(C)ccc1C the results were aGlu spleen mod -3.3%, GAA inh -10.7%, N370S GC mod -4.4%, aGal spleen mod -10.2%, GLA inh pH 4.5 -3.7 and GAA glycogen 18.3%.
Screening Cc1c(NC(=O)Nc2c(Cl)cccc2Cl)c(=O)n(-c2ccccc2)n1C returned aGlu spleen mod 3.4%, N370S GC mod 0.4%, aGal spleen mod 6.7%, GLA inh pH 4.5 4.7 and GAA glycogen -5.8%.
For O=C1Cc2cc(S(=O)(=O)N3CCN(c4ccccc4)CC3)ccc2N1 the results were N370S GC mod -6.7% and GAA glycogen 2.6µM*.
Screening CCOC(=O)c1[nH]c2ccc(OC)cc2c1NC(=S)N1CCN(c2ccccc2OC)CC1 returned aGlu spleen mod -7.1%, GAA inh 3.2%, N370S GC mod 5.3%, aGal spleen mod 8.5%, GLA inh pH 4.5 7.0 and GAA glycogen 3.98µM*.
`COc1cc(/C=N/Nc2ccccc2)ccc1O` gave N370S GC mod -8.2% and GAA glycogen inconclusive.
Screening CCOC(=O)[C@]1(C(NC(=O)OC)c2cccc(F)c2)CCCC1=O (stereo not given in full) returned aGlu spleen mod -0.1%[17.4 µM], N370S GC mod -0.2%[12.8 µM] and aGal spleen mod 6.1%[17.5 µM].
Cc1cccc(CNc2ccnc(-c3ccccc3C(F)(F)F)n2)c1 was read as aGlu spleen mod -12.4%, N370S GC mod 14.1µM* and aGal spleen mod 4.3%.
`C[C@H]1[C@H](C)CC[C@]2(C(=O)O)CC[C@]3(C)C(=CCC4[C@@]5(C)C[C@@H](O)[C@H](O)[C@@](C)(CO)[C@@H]5CC[C@]43C)[C@H]12` (stereo not given in full) gave aGlu spleen mod 17.2%, N370S GC mod -9.2%, aGal spleen mod 0.8% and GLA inh pH 4.5 -3.4.
`O=C(O)c1ccc(O)cc1` gave aGlu spleen mod 0.5%, N370S GC mod -0.8% and aGal spleen mod -6.0%.
`C=C1CC[C@H](O)C/C1=C/C=C1\CCC[C@]2(C)C([C@H](C)CC[C@@H](O)C(C)(C)O)CC[C@@H]12` (stereo not given in full) gave aGlu spleen mod -1.9%, N370S GC mod -2.2% and aGal spleen mod 0.2%.
For Cc1ccn2c(NCc3ccccc3)c(-c3cccs3)nc2c1 the results were aGlu spleen mod 2.9%, GAA inh -20.5%, N370S GC mod 11.2µM*, aGal spleen mod 13.8%, GLA inh pH 4.5 6.5 and GAA glycogen inconclusive.
`COCCCNc1nc2c([nH]1)c(=O)[nH]c(=O)n2C` gave aGlu spleen mod -3.5%, GAA inh -3.9%, N370S GC mod 11.6%, aGal spleen mod 3.0% and GAA glycogen inconclusive.
`Cc1c(Cl)cccc1N1C(=O)CC(N(O)c2ccccc2)C1=O` (stereo not given) gave aGlu spleen mod -4.1%, GAA inh -11.3%, N370S GC mod -1.2%, aGal spleen mod -2.0%, GLA inh pH 4.5 -1.1 and GAA glycogen 20µM*.
For O=C1C=C[C@@H](O)[C@@H]2[C@H]3C(=O)N(c4ccc(F)cc4F)C(=O)[C@@H]3CC[C@@H]12 the results were aGlu spleen mod -0.6%[17.4 µM], N370S GC mod -1.8%[12.8 µM] and aGal spleen mod -25.9%[17.5 µM].
CN(C)c1ccc(N/C=C/C(=O)C(C)(C)C)cc1 was read as aGlu spleen mod -2.3%, GAA inh -3.0%, N370S GC mod -4.9%, aGal spleen mod -1.3%, GLA inh pH 4.5 4.4 and GAA glycogen inconclusive.
`Cc1cc(=O)[nH]c2ccc(S(=O)(=O)Nc3ccccc3)cc12` gave N370S GC mod 0.2% and GAA glycogen -0.1%[76.3 µM].

High-throughput results: PubChem, National Center for Advancing Translational Sciences (NCATS)
